Bioassay records deposited in PubChem by National Center for Advancing Translational Sciences (NCATS).
A selection: hits, their analogues and other compounds. The true share with any hit is near 12%.
Sfp PPTase inh = Sfp phosphopantetheinyl transferase inhibition. AID 1490. Biochemical Sfp PPTase activity, qHTS. Q9F4F7. Potency, µM, for inactives: largest response in the series, negative = inhibition, hits mostly inhibitors. 3.5% of 310,000 active;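 further: the enzyme is Sfp with the accession as filed and its product quenches rhodamine fluorescence; 0% = enzyme reaction without inhibitor and -100% = no enzyme wells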
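Reaction rates are the 30-min fluorescence difference (ex 525, em 598 nm) in wells containing 15 nM Sfp, 5 uM rhodamine-CoA and 12.5 uM BHQ-2-YbbR at pH 7.6 with 10 mM MgCl2.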
G9a inh = inhibitors of human histone lysine methyltransferase G9a | G9a H3K9 monomethylation, AlphaScreen, 2 h | Potency, µM (top dose mostly 102 µM), for the others: at the highest dose activity, negative = inhibition, usual class: inhibitors | 8.8% of 350,000 active | AID 504332; further: on the % scale 0 is the no-effect control and ±100 the full control effect; nearly all actives have a fitted effect of over 75% in size
Target sequence (Q96KQ7 913-1193 limits assumed): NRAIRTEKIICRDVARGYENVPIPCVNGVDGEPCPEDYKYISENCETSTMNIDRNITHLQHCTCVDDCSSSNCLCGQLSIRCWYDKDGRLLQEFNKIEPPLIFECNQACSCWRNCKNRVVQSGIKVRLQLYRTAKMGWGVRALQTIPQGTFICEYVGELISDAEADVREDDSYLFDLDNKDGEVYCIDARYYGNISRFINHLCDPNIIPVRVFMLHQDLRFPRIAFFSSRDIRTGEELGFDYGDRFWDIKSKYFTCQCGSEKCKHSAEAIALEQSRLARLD
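AlphaScreen detection with an anti-monomethyl H3K9 antibody quantified product after a 2 h room-temperature reaction containing 500 nM biotinylated H3K9 peptide, 20 µM SAM and 20 nM enzyme, which had been preincubated 15 min with compound.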
JMJD2A Tudor = JMJD2A Tudor domain (human) inhibition; 4.4% of 390,000 active; O75164; Potency, µM (titrated, usually from 114 µM), for the others: top-dose activity change, negative = inhibition, actives largely listed as inhibitors; AlphaScreen JMJD2A-Tudor / H3K4me3 peptide binding; further: on the % scale 0 is the no-effect control and ±100 the full control effect; nearly all actives have a fitted effect of over 50% in size
TDP1 block = TDP1 (human) enzyme inhibition; Q9NUW8; recombinant TDP1, AlphaScreen DNA substrate cleavage; AID 485290; Potency, µM (highest dose often 130 µM), without a hit: top-dose activity change, negative = inhibition, most hits filed as inhibitors; 0.28% of 350,000 active; further: on the % scale 0 is the no-effect control and ±100 the full control effect; nearly all actives have a fitted effect of over 40% in size
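Here, a 5' biotin and 3' phosphotyrosine-FITC DNA oligonucleotide reports Tdp1 activity: intact substrate bridges AlphaScreen beads, while cleavage leaves a 3' phosphate and drops signal. All incubations at room temperature.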
BAZ2B block = BAZ2B (human) inhibition. Q9UIF8. AlphaScreen BAZ2B-H3K14Ac peptide displacement. Potency, µM (doses to about 114 µM), for the others: top-dose activity change, negative = inhibition, most hits filed as inhibitors. 4.4% of 360,000 active; further: on the % scale 0 is the no-effect control and ±100 the full control effect; nearly all actives have a fitted effect of over 60% in size
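BAZ2B 50 nM plus b-H3(5-23)K14Ac 50 nM, PBS pH 7.4/0.01% Tween-20, 30 min RT; compound added (max 110 uM), 30 min RT; streptavidin donor/Ni-chelate acceptor beads 10 ug/mL final, 20 min dark; AlphaScreen read.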
HP1b chromo inh = blocks HP1-beta chromodomain binding to methylated histone tails. AlphaScreen HP1-beta / biotin-H3K9me3 peptide binding. Potency, µM (series often up to 114 µM), for the others: top-dose activity change, negative = inhibition, usual class: inhibitors. 0.56% of 390,000 active; further: nearly all actives have a fitted effect of over 70% in size
Target sequence (P83916 whole entry, looked up): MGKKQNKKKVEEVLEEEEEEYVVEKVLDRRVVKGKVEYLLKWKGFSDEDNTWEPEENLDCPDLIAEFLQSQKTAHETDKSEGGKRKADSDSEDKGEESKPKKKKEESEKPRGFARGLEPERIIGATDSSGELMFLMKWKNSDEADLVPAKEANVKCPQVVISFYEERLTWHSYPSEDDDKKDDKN
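Compound inhibition of the preformed complex between 50 nM HP1-beta and 50 nM biotinylated H3K9me3 peptide was read by AlphaScreen. Buffer was PBS pH 7.4 with 0.01% Tween-20. Incubations ran 30 min at room temperature, with 10 ug/mL donor/acceptor beads.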
* marks the source's active call; other numbers are inactive results; ? = inconclusive; nt = no result given; [ ] = remark or other dose. The call rests on the fitted dose curve; in most records, active means well fitted curve in the direction sought with a large enough effect; inconclusive means small, poorly fitted or top-dose-only effect, or another doubt; inactive means no such curve, though single readings can be large; an effect the other way counts as inactive or inconclusive. Potency means the concentration at half of the fitted maximal effect.

SMILES	Sfp PPTase inh	G9a inh	JMJD2A Tudor	TDP1 block	BAZ2B block	HP1b chromo inh
CC(/C=C1\SC(=S)N(CCC(=O)Nc2ccccc2O)C1=O)=C\c1ccccc1	10%	67%	-26%	2%	1%	16%
CCOC(=O)Cc1csc(N/N=C\c2ccccc2OC)n1	-5%	nt	-26%	5%	?	-1%
CCOC(=O)/C(C#N)=C/c1cccn1-c1ccc(Cl)cc1	-19%	nt	4%	-1%	0%	21%
COc1ccc(-c2n[nH]c(=S)n2-c2ccccc2C)cc1	?	4.5µM*	?	nt	3%	-18%
COc1cccc(NC(=O)c2c([N+](=O)[O-])cnn2C)c1	4%	?	-8%	2%	-23%	17%
O=C(OCn1ncc(Br)c(Br)c1=O)c1ccccc1Cl	-16%	0%[12.7 µM]	-9%	4%	-9%	64%
C#CCOCCOCCOCCNc1nc(N2CCN(C(=O)[C@H]([C@@H](C)CC)n3cc([C@@H](N)Cc4ccc(O)cc4)nn3)CC2)nc(N2CCN(C(=O)[C@H](CCCCN)n3cc([C@@H](N)CO)nn3)CC2)n1	2%	?	nt	5%	50µM*	nt
CCC(=O)NCCCNc1nc2c(C)cccc2cc1C#N	?	35µM*	-13%	5%	0%	11%
COc1ccc(CN2CCN(S(=O)(=O)c3ccc(C)cc3)CC2)cc1OC	nt	nt	50µM*	nt	nt	?
CCCCn1c(=O)c2oc3ccccc3c2n(Cc2cccc(F)c2)c1=O	nt	2%[59 µM]	1%	0%	2%	45%
COC1OC(COC(=O)c2ccccc2)C(OC(=O)c2ccccc2)C1OC(=O)c1ccccc1 (centres undefined)	-1%	6%[2.33 µM]	5%	nt	12%	39%
CC(C)c1nn2c(=O)cc(COC(=O)c3ccccc3NC(=O)c3cccc(Cl)c3)nc2s1	nt	14%[59 µM]	5%	-1%	-2%	27%
COc1cc(/C=N/NS(=O)(=O)c2ccc3ccccc3c2)ccc1OCc1ccc(C(=O)O)cc1	9%	50µM*	-20%	5%	-25%	22%
COc1cc(OC)c(NC(=O)CCc2c(C)nc3ncnn3c2C)cc1Cl	nt	-2%[59 µM]	-9%	5%	-17%	41%
O=C1CC(c2ccccc2)n2nc(N3C(=O)c4ccccc4C3=O)nc2N1 (centres undefined)	5%	-9%[59 µM]	-8%	6%	3%	29%
COc1cccc(CN2CCN(Cc3cccc(Oc4ccccc4)c3)CC2)c1OC	79µM*	4µM*	7.1µM*	nt	18µM*	?
CC(=O)Nc1ccc(C(=O)NC(C)c2ccc(-n3ccnc3)cc2)cc1 (centres undefined)	21%	27%	-5%	5%	-38%	17%
Cc1cc(C)c(S(=O)(=O)n2cnc3ccccc32)c(C)c1	-7%	89µM*	-12%	0%	-9%	37%
CC1CCC(C(=O)O)NC1c1ccc(-c2ccco2)cc1 (centres undefined)	10%	nt	nt	-1%[21 µM]	nt	nt
CC(C)CCOc1ccc(N)cc1	-20%	nt	nt	21%	nt	nt
O=C(N/N=C/c1ccco1)c1cc(-c2ccc(Cl)s2)[nH]n1	10%	4%	-24%	3%	-5%	23%
Cc1cccc(NS(=O)(=O)c2cccc(C(=O)NCC(C)(C)N3CCOCC3)c2)c1	12%	nt	-9%	0%	21%	22%
CC(NCc1cccs1)C(=O)NC1CCCCC1 (centres undefined)	?	?	20µM*	-6%	40µM*	?
CN1CCN(c2nc(N3CCN(CCO)CC3)nc3ccccc23)CC1	6%	50µM*	0%	5%	-8%	30%
CCC(C)c1ccc(OCC(=O)Nc2ccc(CN3CCOCC3)cc2)cc1 (centres undefined)	1%	1%	-10%	4%	?	24%
SMILES	Sfp PPTase inh	G9a inh	JMJD2A Tudor	TDP1 block	BAZ2B block	HP1b chromo inh
Cc1ccc(C)c(OCCCNCc2ccccc2)c1	6%	?	45µM*	nt	?	-20%
CC1CCCCN1S(=O)(=O)c1ccc(C(=O)N(CCCN(C)C)c2nc3cc4c(cc3s2)OCO4)cc1 (centres undefined)	4%	50µM*	?	5%	?	-4%
Cc1ccc(NC(=O)c2ccccc2)s1	-30%	25µM*	14%	6%	-3%	23%
O=C1c2ccccc2C(=O)N1/N=C/c1ccc(O)c(O)c1	-30%	11µM*	8.9µM*	-10%	?	-20%[57 µM]
O=c1[nH]c(NNC(=S)NC2CCCCC2)nc2c1C1(CCCC1)Cc1ccccc1-2	79µM*	-8%[12.7 µM]	?	10%	-30%	2%
Nn1c(SCc2ccc(C(=O)O)cc2)nnc1-c1ccc(Cl)cc1Cl	0%	-12%	-4%	nt	10%	42%
O=C(NNC(=O)c1ccc(-n2cncn2)c([N+](=O)[O-])c1)c1ccc(Cl)cc1	nt	9%[0.501 µM]	-9%	3%	11%	37%
COC(=O)c1c(NC(=S)Nc2ccc(F)cc2[N+](=O)[O-])sc2c1CCCCC2	14µM*	35µM*	?	3%	?	-31%
COc1ccc(C2NC(=O)CS2)cc1 (centres undefined)	-9%	-12%[59 µM]	-6%	-2%	-2%	30%
CCCc1c(C)nc2ccc(OC)cc2c1SCCC(=O)O	14%	24%[59 µM]	-15%	6%	-5%	27%
CC1CCN(Cc2ccc(NC(=O)CC3Oc4ccccc4NC3=O)cc2)CC1 (centres undefined)	-25%	50µM*	-27%	1%	9%	34%
O=C(NCCN1CCN(c2cccc(Cl)c2)CC1)c1ccc(CSc2nc3ccncc3[nH]2)cc1	5%	50µM*	45µM*	5%	?	-17%
NC(=O)[C@H]1CC2(CC(c3cccc(NC(=O)CC(c4ccccc4)c4ccccc4)c3)=NO2)CN1C(=O)CC(c1ccccc1)c1ccccc1 (some centres undefined)	14%	-44%[59 µM]	?	-4%	-15%	1%
CCCCn1c(N)c(N(CCC(C)C)C(=O)CSc2nncn2-c2ccccc2)c(=O)[nH]c1=O	nt	7.9µM*	-2%	0%	?	30%
CCn1cc(C2Nc3ccccc3C(=O)N2O)c(C)n1 (centres undefined)	-16%	18µM*	-21%	6%	8%	46%
N#Cc1cc(Sc2ccccn2)c(Sc2ccccn2)cc1C#N	-12%	32µM*	-18%	5%	2%	14%
O=C(/C=C/c1ccc(S(=O)(=O)N2CCOCC2)cc1)NCCc1ccc(C(F)(F)F)cc1	nt	15%[12.7 µM]	-3%	0%	-3%	44%
CCOc1ccc(C(=O)NCC(=O)Nc2ccc3c(c2)OCO3)cc1OCC	nt	50µM*	?	-8%	-15%	-9%
Cc1cc(C)n2nc(SCC(=O)NC(=O)c3ccc(OC(F)F)cc3)nc2n1	nt	nt	-11%	1%	nt	55%
O=C(O)C1CSC(c2ccco2)N1 (centres undefined)	?	3.2µM*	-22%[11.4 µM]	nt	50µM*	40µM*
CSc1ccccc1NC(=O)CSCc1nc2sc(C)c(C)c2c(=O)[nH]1	nt	?	-15%	-1%	7%	6%
CCN(C(=O)C(=O)Nc1ccc2nc3n(c(=O)c2c1)CCCCC3)c1ccc(F)cc1	nt	2%[59 µM]	-17%	5%	2%	20%
COC(=O)c1cc(NC(=O)c2cccs2)ccc1N1CCOCC1	-14%	?	50µM*	6%	-3%	-2%
